Screening data from PubChem BioAssay.
ALDH1A1 inh: ALDH1A1 (human) enzyme inhibition. Purified ALDH1A1, NADH fluorescence, propionaldehyde substrate. Potency, µM (doses to about 75.3 µM), for inactives: at the top dose activity, negative = inhibition, actives largely listed as inhibitors. P00352. 220,000 tested, 7.3% active;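 also: potency is read from the fitted curve at half-maximal effect; plate controls were no enzyme wells and a reference inhibitor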
Target sequence (P00352 whole entry, looked up): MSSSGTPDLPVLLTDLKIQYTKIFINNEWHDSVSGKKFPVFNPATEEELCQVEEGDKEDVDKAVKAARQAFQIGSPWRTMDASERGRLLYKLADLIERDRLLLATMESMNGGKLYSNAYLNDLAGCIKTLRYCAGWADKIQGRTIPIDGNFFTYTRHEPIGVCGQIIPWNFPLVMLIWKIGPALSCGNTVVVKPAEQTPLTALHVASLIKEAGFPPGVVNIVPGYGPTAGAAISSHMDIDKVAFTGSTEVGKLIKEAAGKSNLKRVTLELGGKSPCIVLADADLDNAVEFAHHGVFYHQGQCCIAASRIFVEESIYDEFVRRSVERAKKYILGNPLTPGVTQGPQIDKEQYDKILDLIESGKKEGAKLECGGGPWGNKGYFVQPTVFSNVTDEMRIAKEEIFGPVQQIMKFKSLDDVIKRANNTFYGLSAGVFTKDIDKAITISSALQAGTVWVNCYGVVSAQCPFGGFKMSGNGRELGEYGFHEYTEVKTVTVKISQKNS
HPGD inh: inhibitors of human 15-hydroxyprostaglandin dehydrogenase (HPGD); AID 894; Potency, µM, inactives show at the top dose activity change, negative = inhibition, usual class: inhibitors; P15428; purified HPGD, NADH fluorescence kinetic, PGE2 substrate; 150,000 tested, 4.3% active; also: potency is read from the fitted curve at half-maximal effect
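NADH formation kinetics: reaction with 30 uM PGE2 and 1 mM NAD+ (final), 20 nM enzyme, Tris-HCl pH 8 with Tween 20, after 15 min compound preincubation at room temperature. Fluorescence change, last versus first of five reads.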
IMPase inh: membrane-permeable compound that blocks inositol monophosphatase. 120,000 tested, under 10 active. P97697. inhibition (IP1 accumulation), % at 46.1 µM. CHO-M1 cells, IP1 accumulation, HTRF TR-FRET ratio; active = well fitted curve in the direction sought with a large enough effect in the signal ratio, not every such curve was filed as active; inconclusive = small, poorly fitted or top-dose-only effect, or a change in a side signal; inactive = no such curve, though single readings can be large or run the other way; the % refers to the signal ratio;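 also: cells stimulated with carbachol in lithium chloride buffer; plate controls were DMSO basal wells for no effect and reference inhibitor wells for full effect; higher means more IMPase inhibition seen as more IP1 and lower FRET ratio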
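CHO-M1, 2000 cells/well, cultured 16–30 h; cpd up to 46 uM; carbachol (50 uM solution, stimulation buffer w/ 50 mM LiCl, pH 7.4), 30 min 37C; IP-One TR-FRET, 10 min RT; Ex 320/Em 665, 620; Hill-fit AC50.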
PNC assembly inh: blocks assembly of the perinucleolar compartment | PC3M PTB-GFP, PNC prevalence imaging, 16 h; active compounds read low | activity change (PNC), negative = inhibition, % at 10 µM | 140,000 tested, 3.1% active;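 active = readout at or below -70, meaning at least 70% loss of cells showing the perinucleolar compartment, a nuclear body marking cancer cells; inconclusive = readout between -30 and a set limit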;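 also: plate controls were DMSO wells for no effect and camptothecin positive control wells for full effect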
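PC3M cells stably expressing PTB-GFP, 750–1000 cells/well, treated 16 h at 37 °C with compound (23 nl of library stock), in duplicate. After paraformaldehyde fixation and Hoechst stain, imaged at 20x; PNC prevalence scored by image analysis.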
NPSR antagonist: antagonists of human neuropeptide S receptor cAMP signaling; Q6W5P4; 220,000 tested, 1% active; CHO-NPSR cells, cAMP TR-FRET, antagonist mode; Potency, µM (top dose mostly 38.3 µM), inactives show top-dose activity change, negative = inhibition, most hits filed as inhibitors; active = well fitted curve in the direction sought with a large enough effect; inconclusive = small, poorly fitted or top-dose-only effect, or another doubt; inactive = no such curve, though single readings can be large; an effect the other way counts as inactive or inconclusive; also: potency is read from the fitted curve at half-maximal effect; nearly all actives have a fitted effect of over 50% in size
IMPase Li cell: IMPase inhibition in cells with lithium potentiation; Potency, µM (doses to about 59.4 µM), for the others: top-dose activity, negative = IMPase inhibition, hits mostly inhibitors; CHO-M1 cells, IP1 TR-FRET (IP-One), carbachol + lithium; 210,000 tested, 0.35% active; AID 1457; active = well fitted curve in the direction sought with a large enough effect; inconclusive = small, poorly fitted or top-dose-only effect, or another doubt; inactive = no such curve, though single readings can be large; an effect the other way counts as inactive or inconclusive;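 also: IP1 builds up when IMPase is blocked and the TR-FRET signal falls; potency is read from the fitted curve at half-maximal effect; plate controls were basal vehicle for no effect and high inhibitor control for full effect; nearly all actives have a fitted effect of over 50% in size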
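CHO cells stably expressing M1 receptor (2000/well, cultured 16–30 h) treated 30 min at 37C with compound plus low lithium. Cytosolic IP1 by TR-FRET (665/620 ratio and 620 channel) after 10 min lysis; AC50 by Hill fit.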
An asterisk follows results filed as active; ? = inconclusive; . = no result given; [ ] = remark or other dose. Hits are enriched below; roughly 11% of the tested compounds scored in any of these assays. Unless noted, calls follow the shape of the dose curve; as a rule, active = well fitted inhibition curve with a large enough effect (not every such curve was filed as active); inconclusive = small, poorly fitted or top-dose-only effect, or another doubt; inactive = no such curve, though single readings can be large or run the other way. Unless noted, % is scaled to controls: 0 for no effect and ±100 for the full control effect.

SMILES | ALDH1A1 inh | HPGD inh | IMPase inh | PNC assembly inh | NPSR antagonist | IMPase Li cell
O=S(=O)(NC1CCCCC1)c1cccc(-c2nnc(-c3ccccc3)o2)c1 | ? | 18µM* | 0 | 35 | ? | 12%[38.3 µM]
Cc1cc(Br)c2nc3c(c(C(=O)O)c2c1)CCCCC3 | 8% | . | ? | ? | 1µM* | .
Cc1ccc(-c2nnc(N3CCN(C(=O)Cn4c(=O)n(C)c5ccccc54)CC3)c3ccccc23)cc1 | ? | -10% | 3 | ? | -8%[46.1 µM] | 29%[38.3 µM]
Cn1c(=O)oc2cc(S(=O)(=O)N3CCCC(C(=O)N4CC=C(c5ccccc5)CC4)C3)ccc21 (stereo not given) | ? | 14µM* | 10 | ? | -8%[46.1 µM] | 15%[38.3 µM]
COc1ccc(C(=O)CSc2[nH]c(=O)cc(C(F)(F)F)c2C#N)cc1 | 18µM* | . | . | . | 40% | .
COC(=O)c1ccccc1SC1CC(=O)N(c2ccccc2)C1=O (stereo not given) | ? | 14µM* | . | ? | 14% | 1%
CCCCCNC(=O)C(C)NS(=O)(=O)c1ccc(OC)cc1 (stereo not given) | -6% | -7% | -18 | -7 | -11%[46.1 µM] | -7%[38.3 µM]
COC(=O)C(NC(=O)COc1ccccc1)(Nc1nc2c(s1)CCCC2)C(F)(F)F (stereo not given) | -3% | 35µM* | 20 | -14 | -20%[46.1 µM] | 13%
Oc1c(N=NC(=S)Nc2ccccc2F)c2ccccc2n1Cc1cccc(Cl)c1 | 0.4µM* | . | . | . | -3% | 6%
CSc1sc(C(=O)NN)c2c1C1(CCC2)SCCS1 | 0.45µM* | . | . | . | -20% | .
COc1cccc(CNc2ncc(Br)cc2Br)c1O | ? | -20% | 2 | 44 | 10µM* | 4%[38.3 µM]
O=C(CCn1c(=O)oc2ccccc21)NCc1ccc2c(c1)OCO2 | 16µM* | -12% | 7 | 18 | -7%[46.1 µM] | 19%[38.3 µM]
Nc1nc(NCc2ccco2)nc(NC2CCCCC2)c1[N+](=O)[O-] | . | . | . | . | 10%[7.67 µM] | .
Cc1cc(C)c2c(-n3cccc3)c(C(=O)NNS(=O)(=O)c3ccccc3)sc2n1 | 4.5µM* | -8% | 4 | -15 | -10%[46.1 µM] | 6%[38.3 µM]
NC(=O)COC(=O)c1ccc2c(c1)S(=O)(=O)N=C1CCCCCN12 | 8.9µM* | -7% | . | -1 | 15% | 4%
O=S(=O)(NCc1ccc(F)cc1)c1ccc2c(c1)OCCO2 | -14% | -12% | -3 | 54 | -11%[46.1 µM] | 4%[38.3 µM]
Cc1cc(Cl)ccc1NNC(=O)c1cccs1 | -5% | . | . | . | -6% | .
O=C(CSCc1ccc([N+](=O)[O-])cc1)NC1CCCCCC1 | 25µM* | . | . | . | -30% | 15%
O=C(c1ccc(-n2c(SCc3cc(F)ccc3F)nc3ccccc3c2=O)cc1)N1CCOCC1 | 35µM* | -12% | . | 22 | -57% | 13%
FC(F)Oc1ccc(NC(=S)NCc2ccccc2)cc1 | 2% | -14% | -7 | 10 | -7% | -2%
O=C(c1ccc(S(=O)(=O)Cc2ccccc2Cl)c([N+](=O)[O-])c1)N1CCN(c2ccccn2)CC1 | 18µM* | . | . | . | -8% | 5%
O=C(CCN1C(=O)C2C3C=CC(C3)C2C1=O)Nc1ccccc1 (stereo not given) | -6% | . | . | . | 0% | -2%
CCCN1C(=O)C(O)(CC(=O)c2ccc3c(c2)OCCO3)c2ccccc21 (stereo not given) | 7.1µM* | -17% | -9 | ? | -6%[46.1 µM] | 11%
COc1ccc(Cl)cc1N(C)C(=O)CCc1nc(-c2ccc(C)cc2)no1 | -8% | -22% | 0 | -1 | ? | 25%[38.3 µM]
CCOC(=O)c1ccc(NC(=O)Cn2nnc(-c3ccccc3C)n2)cc1 | -12% | -16% | 15 | 6 | -16%[46.1 µM] | 35%[38.3 µM]
SMILES | ALDH1A1 inh | HPGD inh | IMPase inh | PNC assembly inh | NPSR antagonist | IMPase Li cell
O=C(CC1NCCNC1=O)OCc1ccccc1 (stereo not given) | 3% | 3% | 8 | -22 | -3%[46.1 µM] | 7%[38.3 µM]
COc1ccc(C)cc1NC(=O)N1CCCc2ccccc21 | -64% | . | . | . | 32% | 25µM*
Cc1cc2c(c(=O)o1)C(C(C)C)C(C#N)=C(N)O2 (stereo not given) | ? | -11% | -6 | -1 | -2%[46.1 µM] | -1%[38.3 µM]
O=C(Nc1ccccn1)c1ccc(S(=O)(=O)c2ccc(Cl)cc2)cc1 | 7% | . | . | . | 8% | 12%
COc1ccc(-c2nn(CCC#N)cc2/C=N/O)cc1OC | 18µM* | . | . | . | 20% | ?
C=CCNCC(=O)Nc1sc2c(c1C(=O)Nc1ccc(OC)cc1OC)CCC2 | ? | . | . | . | -45% | 17%
O=C(c1ccc(F)cc1)N1CCN(Cc2ccccc2Br)CC1 | ? | -3% | 8[1.84 µM] | -99* | -12%[46.1 µM] | 34%[38.3 µM]
CCC(O)c1cc2c(cc1NC(=O)c1ccc(C)cc1)OCCO2 (stereo not given) | -11% | -9% | 5 | 41 | -28%[46.1 µM] | 1%[38.3 µM]
CCC(c1nnnn1Cc1ccco1)N1CCC(C(N)=O)CC1 (stereo not given) | ? | -2% | 3 | 7 | 5%[46.1 µM] | 9%[38.3 µM]
O=C(NC(=S)N1CCN(C/C=C/c2ccccc2)CC1)c1ccc(Cl)nc1 | 18µM* | . | . | . | ? | .
CCOC(=O)c1cnc(-c2ccccc2O)nc1Cl | ? | . | . | . | -14% | -14%
